# Shown are actives, neighbours in structure and some others; about 9.8% of the full set was active somewhere.
# JMJD2E inh: JMJD2E (human) inhibition; B2RXH2; 230,000 compounds, 1.6% hits; AID 2147; Potency, µM (series often up to 57.1 µM), for inactives: top-dose activity change, negative = inhibition, most hits filed as inhibitors; JMJD2E catalytic domain, FDH-coupled NADH fluorescence (FDH is formaldehyde dehydrogenase);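 further: potency means the concentration at half of the fitted maximal effect; 0% = wells with enzyme and -100% = buffer wells without enzyme; nearly all actives have a fitted effect of over 50% in size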
# CBFb-RUNX1 inh: inhibitors of human CBF-beta and RUNX1 interaction. Q01196+Q13951. AlphaScreen CBFb-His/RUNX1-biotin binding, biochemical. Potency, µM (doses to about 59.8 µM), without a hit: top-dose activity, negative = inhibition, usual class: inhibitors. 230,000 tested, under 10 active; further: % of control where 0% means no effect
# Target sequence (Q01196 whole entry, looked up): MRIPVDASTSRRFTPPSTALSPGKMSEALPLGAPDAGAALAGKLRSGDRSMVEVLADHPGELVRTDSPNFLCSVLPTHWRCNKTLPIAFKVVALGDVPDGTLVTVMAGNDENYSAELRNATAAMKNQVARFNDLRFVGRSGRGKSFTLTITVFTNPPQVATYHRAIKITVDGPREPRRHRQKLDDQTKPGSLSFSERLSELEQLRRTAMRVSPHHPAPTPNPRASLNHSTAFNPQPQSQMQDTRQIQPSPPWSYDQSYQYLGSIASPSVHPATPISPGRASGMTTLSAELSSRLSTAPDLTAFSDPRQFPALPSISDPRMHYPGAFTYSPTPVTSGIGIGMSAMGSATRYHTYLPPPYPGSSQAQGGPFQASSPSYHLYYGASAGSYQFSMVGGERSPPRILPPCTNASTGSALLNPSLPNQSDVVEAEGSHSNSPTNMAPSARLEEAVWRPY
# Target sequence (Q13951 whole entry, looked up): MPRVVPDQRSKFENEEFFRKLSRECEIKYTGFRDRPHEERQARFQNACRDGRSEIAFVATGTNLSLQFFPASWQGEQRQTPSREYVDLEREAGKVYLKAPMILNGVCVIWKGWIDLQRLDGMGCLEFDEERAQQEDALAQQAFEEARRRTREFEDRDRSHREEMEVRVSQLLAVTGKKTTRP
#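 Compounds were screened at multiple concentrations against a preformed CBF-beta(His)/RUNX1(biotin) complex (30 nM of each) for 15 min at room temperature, followed by 90 min with nickel and streptavidin beads and AlphaScreen reading.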
# HPGD block: inhibitors of human 15-hydroxyprostaglandin dehydrogenase (HPGD); AID 894; 150,000 compounds, 4.3% hits; Potency, µM, inactives show at the top dose activity change, negative = inhibition, most hits filed as inhibitors; P15428; purified HPGD, NADH fluorescence kinetic, PGE2 substrate; active means well fitted inhibition curve with a large enough effect, not every such curve was filed as active; inconclusive means small, poorly fitted or top-dose-only effect, or another doubt; inactive means no such curve, though single readings can be large or run the other way; further: potency means the concentration at half of the fitted maximal effect; on the % scale 0 is the no-effect control and ±100 the full control effect
#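 20 nM HPGD preincubated 15 min at room temperature with compound in 50 mM Tris-HCl pH 8, 0.01% Tween 20. Started with 1 mM NAD+ and 30 uM prostaglandin E2; NADH fluorescence (360/450 nm) read 5 times over 30-s intervals, last minus first.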
# ALDH1A1 inh: blocks purified human ALDH1A1 activity; Potency, µM (top dose mostly 75.3 µM), for inactives: top-dose activity, negative = inhibition, actives largely listed as inhibitors; 220,000 compounds, 7.3% hits; Purified ALDH1A1, NADH fluorescence, propionaldehyde substrate; AID 1030; active means well fitted inhibition curve with a large enough effect, not every such curve was filed as active; inconclusive means small, poorly fitted or top-dose-only effect, or another doubt; inactive means no such curve, though single readings can be large or run the other way;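 further: potency means the concentration at half of the fitted maximal effect; plate controls were no enzyme wells and a reference inhibitor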
# HTT cytoprotect: protects HTT-Q103 PC12 cells, measured by ATP; Potency, µM (series often up to 56.4 µM), without a hit: cytoprotection (ATP increase), usual class: activators; 230,000 compounds, 0.14% hits; PC12 HTT-Q103 induced, cytoprotection, ATP luminescence, 40 h; further: potency means the concentration at half of the fitted maximal effect; % of control where 0% means no effect; nearly all actives have a fitted effect of over 45% in size
#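 Readout: ATPlite luminescence (ATP level). Model: stable PC12, inducible Htt exon1 Q103-GFP. Inducer: tebufenozide, 100 nM final. Compounds: dose series. No G418 in medium.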
# HttQ103 aggreg: inhibitors of mutant huntingtin aggregate formation in PC12 cells | 220,000 compounds, 1.1% hits | PC12 HttQ103-GFP aggregates, Acumen cytometry, 40 h | Potency, µM (highest dose often 46.1 µM), for the others: at the highest dose activity change, negative = inhibition, actives largely listed as inhibitors; further: potency means the concentration at half of the fitted maximal effect; on the % scale 0 is the no-effect control and ±100 the full control effect; nearly all actives have a fitted effect of over 60% in size
#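 Steps: seed 1500 PC12 HTTQ103-GFP cells/well; add tebufenozide, 100 nM final; add compound titration; add ATPLite reagent; quantify GFP aggregates by laser scanning cytometry.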
# An asterisk follows results filed as active; ? = inconclusive; nt = not tested or not shown; ! = not active in a repeat; [ ] = remark or other dose. Unless noted, the call rests on the fitted dose curve; in most records, active means well fitted curve in the direction sought with a large enough effect; inconclusive means small, poorly fitted or top-dose-only effect, or another doubt; inactive means no such curve, though single readings can be large; an effect the other way counts as inactive or inconclusive.
SMILES,JMJD2E inh,CBFb-RUNX1 inh,HPGD block,ALDH1A1 inh,HTT cytoprotect,HttQ103 aggreg
Nc1ncn([C@@H]2O[C@H](CO)[C@@H](O)[C@H]2O)c(=O)n1,-4.1%,-8.6%,-8.1%,22.4µM*!,-111.4%,12.6µM*
CCOc1ccc(-c2csc(/C(C#N)=C\c3ccc(O)c([N+](=O)[O-])c3)n2)cc1,3.4%,15.0%,3.16µM*,-15.7%,17.7%[10 µM],7.94µM*
CC(=O)Nc1ccc(C(=O)NNC(=O)Cc2ccccc2)cc1,13.1%,-0.4%,nt,3.9%,15.8%[10 µM],10.3%[9.22 µM]
O=C(Nc1cccc(O)c1)c1cccc(S(=O)(=O)N2CCCC2)c1,-1.1%,4.3%,-6.9%,-10.5%,2.82µM*,-17.2%
COc1ccc2c(CC(=O)N3CCN(S(=O)(=O)c4cccs4)CC3)coc2c1,-17.4%,-5.7%,-5.4%,2.82µM*,28.5%[10 µM],-13.2%
C=CC(=O)OCCOCCOC(=O)C=C,nt,10.2%[21.7 µM],-3.8%,25.1µM*,-195.3%,nt
Nc1ncc(N=Nc2cc(C(=O)O)ccc2Cl)s1,25.1µM*,?,nt,nt,10.9%[10 µM],-29.6%[9.22 µM]
Cc1cc(NS(=O)(=O)c2ccc(NC(=S)NC(=O)c3ccccc3)cc2)no1,-8.8%,-1.1%,-10.9%,?,18.1%[10 µM],16.5%
Cc1ccc(-c2nc(CN(Cc3c(C)nn(C)c3C)C(C)C)c(C)o2)o1,?,0.1%,nt,?,10.1%[10 µM],13.1%[9.22 µM]
Cc1cccc(OC(=O)n2c(=S)oc3cc(Cl)ccc32)c1,?,-2.7%,-19.3%,3.55µM*,-12.1%[10 µM],-2.7%
CC1CCC(C(C)C)C(OC(=O)CSc2nccc(=O)[nH]2)C1 (configuration not stated),-0.9%,0.7%,-2.3%,25.1µM*,17.0%[10 µM],-0.2%
O=c1cnc2cnc(Nc3ccccc3)nc2n1C1CC1,nt,nt,nt,-0.6%,20µM*,nt
CCCn1nc(C(=O)OCC(=O)c2c(N)n(C)c(=O)n(C)c2=O)c2ccccc2c1=O,-8.5%,3.2%,nt,-6.8%,-27.6%,-10.0%
CC1(C)Oc2ccc(C(=O)N3CCCC3)cc2N(CC(=O)NCc2ccccc2)C1=O,2.1%,3.4%,-9.2%,-0.1%,5.6%[10 µM],-15.3%
COc1ccc(C(=O)N/C=C/n2cnc3cc(C(F)(F)F)ccc32)cc1,5.1%,13.7%,nt,nt,17.1%[10 µM],14.1%[9.22 µM]
CCCCC(=O)OCC(=O)Nc1cccc(S(=O)(=O)NC2=NCCCCC2)c1,7.3%,5.7%,nt,6.5%,-3.3%[10 µM],-1.4%
COc1cccc(-c2nc(NCCN3CCOCC3)c3ccccc3n2)c1,nt,nt,nt,1.6%,-40.1%,nt
C#CC[N+]1(CC#Cc2ccccc2)CCOCC1,0.0%,4.7%,-14.6%,-30.5%,1.7%,-1.0%[9.22 µM]
C=CCC(CC(O)COCCC)C(=O)NNC(=S)Nc1ccccc1 (configuration not stated),-8.4%,-1.2%,nt,nt,-7.2%[10 µM],15.0%[9.22 µM]
COc1ccc(Oc2nc3c(c(=O)n(C)c(=O)n3C)n2Cc2cccc(OC)c2)cc1,-1.9%,5.2%,-6.9%,10.4%,-5.5%,-8.2%
COC(=O)C/C=C\[C@@H](C)[C@@H](/C=N\OCC[C@@H]1C=C[C@H](OC(C)=O)[C@H](COC(C)=O)O1)OC,nt,10.5%[13.1 µM],nt,-2.1%[13.5 µM],-18.1%[10 µM],nt
CC(C)OC(=O)c1cc(-c2ccc(C=O)o2)ccc1Cl,-1.8%,-1.9%,-27.8%,8.91µM*,16.7%[0.074 µM],23.2%
C/C(=C/c1ccccc1)C(=O)N1CC(C)OC(C)C1 (configuration not stated),12.4%,-2.2%,nt,-7.6%,nt,7.0%
CCOC(=O)c1c(C)oc2c(CC(=O)c3ccccc3)c(Cl)c(O)c(O)c12,?,0.6%,7.08µM*,-1.4%,nt,24.5%
O=C(CCc1nnc(-c2ccc(-c3ccccc3)cc2)o1)N1CCCCC1,?,2.8%,nt,?,-6.7%[10 µM],11.6%[9.22 µM]
Cn1nc(C(=O)OCC(=O)NC2CCS(=O)(=O)C2)c2ccccc2c1=O (configuration not stated),-6.7%,-4.4%,nt,0.4%,-25.1%,-6.9%
Cc1[nH]c2ccccc2c1Cc1n[nH]c(=S)n1C,-19.7%,5.3%,35.5µM*,-12.0%,-12.6%[1.9 µM],-14.0%
CC1CCc2c(sc(NC(=O)c3ccc(Cn4cc([N+](=O)[O-])cn4)o3)c2C#N)C1 (configuration not stated),-7.2%,-29.9%,-21.5%,25.1µM*,-29.4%,-10.6%
CCCOP(=O)(c1ccc(N(C)C)cc1)C(O)c1ccncc1 (configuration not stated),17.8µM*,3.7%,-16.6%,?,6.8%,-15.5%
